Shown are actives, neighbours in structure and some others; about 19% of the full set was active somewhere.
TDP1 cell noCPT: qHTS for Inhibitors of human tyrosyl-DNA phosphodiesterase 1 (TDP1): qHTS in cells in absence of CPT. DT40 Tdp1-/- hTDP1 cells, no CPT, ATP luminescence, 48 h. Potency, µM (series often up to 46.2 µM), for the others: at the highest dose activity change, negative = growth inhibition, actives largely listed as inhibitors. 420,000 compounds, 15% hits. AID 686978, 2013; further: nearly all actives have a fitted effect of over 55% in size
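Growth kinetics read by CellTiter-Glo luminescence after ≥48 hr at 37 °C. Cells: DT40 Tdp1-/- stably carrying human TDP1, 400 per well, compound exposure in the absence of CPT (DMSO vehicle).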
TDP1 cell CPT: growth inhibition of DT40 Tdp1-/-;hTDP1 cells with camptothecin (screen for TDP1 inhibitors) | chicken DT40 Tdp1-/-;hTDP1 cells + 20 nM CPT, ATP luminescence, 48 h | 420,000 compounds, 12% hits | Potency, µM (top dose mostly 46.2 µM), for the others: top-dose activity change, negative = growth inhibition, most hits filed as inhibitors; further: nearly all actives have a fitted effect of over 55% in size
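Cell growth measured by CellTiter-Glo luminescence after a minimum 48 h, 37 C compound exposure with 20 nM CPT in Tdp1-knockout DT40 cells stably expressing hTDP1, seeded 400/well; qHTS titration format.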
HT1080-NT tox: kills 2HG-producing HT-1080-NT fibrosarcoma cells. AID 686970. 360,000 compounds, 1.6% hits. Potency, µM (highest dose often 46.1 µM), without a hit: at the top dose activity, negative = less viability, usual class: cytotoxic. HT-1080-NT fibrosarcoma viability, CellTiter-Glo ATP luminescence, 48 h;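 further: NT is the 2HG producing partner of a matched IDH1 knockdown line; 0% = DMSO-treated cells and -100% = media-only wells without cells; nearly all actives have a fitted effect of over 55% in size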
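Luminescent CellTiter-Glo readout after 48 hours of compound exposure at 37 degrees C defined viability of HT-1080-NT cells. Activity was normalized to DMSO wells and cell-free media wells; concentration-response curves were fitted and assigned curve classes.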
KB-3-1 tox: KB-3-1 parental cell cytotoxicity; KB-3-1 viability, CellTiter-Glo ATP luminescence, 72 h; Potency, µM (top dose mostly 46.1 µM), hits mostly cytotoxic; 400,000 compounds, 1.4% hits; AID 1347075; further: nearly all actives have a fitted effect of over 60% in size
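KB-3-1 parental drug-naive adenocarcinoma cells in DMEM/10% FBS, incubated 72 h at 37 C with pin-transferred compounds across a concentration series. Viability by CellTiter-Glo luminescence; concentration-response curves fitted after normalization.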
HT1080 IDH1KD tx: HT-1080 IDH1 knockdown cell toxicity (counter line). HT-1080 IDH1 knockdown viability, ATP luminescence, 48 h. Potency, µM (doses to about 46.1 µM), for the others: at the top dose activity, negative = toxicity, actives largely listed as cytotoxic. 360,000 compounds, 2% hits;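 further: 0% = DMSO wells and -100% = cell-free medium wells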
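% activity derives from luminescence (CellTiter-Glo), normalised to DMSO and no-cell wells. HT-1080-IDH1KD cells, 750/well, had 48 h compound exposure at 37 °C.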
KB-V1 cytotox: kills drug-selected multidrug resistant KB-V1 cells | KB-V1 MDR cells viability, CellTiter-Glo, 72 h | Potency, µM (titrated, usually from 46.1 µM), most hits filed as cytotoxic | 400,000 compounds, 3.4% hits; further: nearly all actives have a fitted effect of over 60% in size
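Drug-selected KB-V1 cells, grown in DMEM lacking phenol red with 10% FBS, receive compound titrations; after three days at 37 degrees C, surviving cell ATP is quantified by CellTiter-Glo luminescence and responses normalized and curve-fitted.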
An asterisk follows results filed as active; i = inactive; ? = inconclusive; . = not tested or not shown; ! = not active in a repeat; [ ] = another dose, or the depositor's remark. The call rests on the fitted dose curve; in most records, active means well fitted curve in the direction sought with a large enough effect; inconclusive means small, poorly fitted or top-dose-only effect, or another doubt; inactive means no such curve, though single readings can be large; an effect the other way counts as inactive or inconclusive. Unless noted, on the % scale 0 is the no-effect control and ±100 the full control effect; potency means the concentration at half of the fitted maximal effect.

SMILES	TDP1 cell noCPT	TDP1 cell CPT	HT1080-NT tox	KB-3-1 tox	HT1080 IDH1KD tx	KB-V1 cytotox
COc1ccc(/C=C/C(=O)N2c3ccccc3Sc3ccc(C(F)(F)F)cc32)cc1	18µM*	?	-2%	i	-11%	?
COc1ccc(S[C@@H](CCN2CC[C@H](NC(=O)OCc3ccccc3)CCC2=O)c2ccccc2)cc1	23µM*	18µM*	?	13µM*!	?	?
CCOc1ccc(/C=N/Nc2ccccc2)cc1	15µM*	?	?	i	?	i
Cc1ccc(Cl)cc1NC(=O)N1CCC(CN2CCc3ccccc3C2)CC1	-13%	-11%	.	.	.	.
CCn1cc(C(=O)NCCc2ccc(C)cc2)c(=O)c2cc(S(=O)(=O)N3CCc4ccccc4C3)ccc21	?	?	.	i	.	i
O=C(c1cccs1)N1CCN(c2nc3ccc([N+](=O)[O-])cc3s2)CC1	-20%	-9%	-1%	i	-4%	i
CSc1ccccc1NC(=O)CN(C)C(=O)COc1cccc2cccnc12	3.3µM*	5.2µM*	2%	i	-2%	i
COc1cccc(-c2nn(C)c3sc(C(=O)N4CCN(c5cccc(C(F)(F)F)c5)CC4)cc23)c1	26µM*	16µM*	.	i	.	i
O=C(COc1ccccc1)NCc1ccccc1	-7%	5%	11%	i	10%	i
O=C1CC(N2CCN(Cc3ccccc3)CC2)C(=O)N1 (configuration not stated)	4%	-2%	9%	i	5%	i
O=S(=O)(Nc1ccc(N=Nc2ccccc2)cc1)c1ccccc1	?	?	15%	i	-15%	3.3µM*
COC(=O)C1=CN(c2ccc(C)cc2)C(N)=C(C#N)C1c1ccc(OC)cc1 (configuration not stated)	?	?	-28%	23µM*	?	23µM*
CC(=C/c1ccccc1)/C=N/n1cnnc1	24%	-6%	-1%	i	1%	i
O=C(CN1CCN(CC(=O)Nc2ccccc2Cl)CC1)NCC1(N2CCCCC2)CCCCC1	21µM*	?	-6%	i	8%	?
CCOC(=O)c1ccc(OS(=O)(=O)c2ccccc2)c(OC)c1	?	21µM*	-3%	i	-16%	i
Cc1ccccc1NC(=O)N1CCc2cc(S(=O)(=O)N3CCC(C)CC3)ccc21	-21%	-19%	.	.	.	.
Cc1ccc(C)c(N2CCN(c3nc4ccccc4c4nc(-c5cccnc5)nn34)CC2)c1	-27%	-16%	.	i	.	?
CC(Sc1nc(N2CCOCC2)nc(N2CCOCC2)n1)C(=O)Nc1ccccc1 (configuration not stated)	-28%	?	-2%	i	4%	i
Cc1nc(-n2nc(C)c(CCC(C)C)c2C)sc1C(=O)Nc1ccc(Cl)cc1	?	?	.	i	.	i
Cc1ccc(/C=C/c2onc(C)c2S(=O)(=O)N2CCC(C(=O)N(CCC(C)C)Cc3ccco3)CC2)cc1	16µM*	?	.	.	.	.
CN(CC(=O)Nc1cccc(F)c1)C(=O)Cc1n[nH]c(=O)c2ccccc12	0%	?	-1%	i	2%	i
COc1ccc(OC)c(S(=O)(=O)NCC(c2ccc(N(C)C)cc2)N2CCOCC2)c1 (configuration not stated)	-19%	-22%	.	i	.	i
O=C(Nc1c(-c2ccccc2)nc2ccccn12)c1cccc(F)c1	-30%	-7%	-6%	?	-14%	i
COc1ccc(-n2cc(-c3ccccc3)[n+]3c2CCCCC3)cc1	1.2µM*	5.8µM*	?	?	?	i
COc1ccc(OC)c(NC(=O)[C@H](Cc2ccccc2)N2Cc3ccccc3C2=O)c1	?	?	.	i	.	i
SMILES	TDP1 cell noCPT	TDP1 cell CPT	HT1080-NT tox	KB-3-1 tox	HT1080 IDH1KD tx	KB-V1 cytotox
Cc1csc(NC(=O)C2COc3ccccc3O2)n1 (configuration not stated)	-20%	?	9%	i	4%	i
CC(=O)C1=CCC(c2ccccc2)N(S(=O)(=O)c2cccc(C)c2)C1 (configuration not stated)	13µM*	16µM*	?	i	-27%	i
CCn1c(=O)c(C(=O)NNC(=O)c2cccc(Cl)c2)c(O)c2ccccc21	?	23µM*	13µM*	i	?	?
CCCCNS(=O)(=O)c1ccc(NC(=O)c2c(-c3ccccc3)noc2C)cc1	?	?	.	i	.	i
COc1ccc(C)cc1NS(=O)(=O)c1ccc2[nH]c(=O)c(=O)[nH]c2c1	9%	-11%	.	i	.	i
OC(c1ccccc1)(c1ccccc1)C1CCN(CCCOc2cccc(OC(F)(F)F)c2)CC1	16µM*	16µM*	18µM*	?	16µM*	i
Cc1ccc(S(=O)(=O)N(C)C)cc1NC(=O)c1cc(C(C)(C)C)nn1Cc1ccccc1	?	23µM*	-8%	i	-9%	i
COc1ccc(/C=C(\C#N)C(=O)NC(C)c2ccccc2)cc1O (configuration not stated)	?	-25%	-30%	i	?	i
Cc1cc(C)nc(SCC(=O)NC2=NN=C(c3ccc(Br)cc3)CS2)n1	13µM*	13µM*	22µM*	?	16µM*	i
CN1C(=O)C(O)(CC(=O)/C=C/c2ccco2)c2ccccc21 (configuration not stated)	-16%	4%	0%	?	-3%	i
CC(C)(C)NC(=S)NNC(=O)c1ccccc1Cl	10µM*	15µM*	14%	i	21%	i
COCCCNC(=O)c1sc2nc(C)c(C(=O)Nc3ccc(C)cc3C)c(-c3ccc(Cl)cc3)c2c1N	?	?	.	i	.	i
Cc1ccc(C(=O)NC(Cc2ccccc2C(F)(F)F)C(=O)O)cc1 (configuration not stated)	0%	-3%	3%	i	0%	i
COc1ccc(NC(=O)c2c(Cl)n(C)c3ccccc23)cc1	8.2µM*	8.2µM*	18µM*	2.9µM*	?	5.8µM*
Cc1[nH]c(=O)[nH]c(=O)c1S(=O)(=O)N1CCN(c2ccccc2Cl)CC1	-1%	-9%	.	i	.	?
O=C(Nc1cccc(Br)c1)c1ccc2c(c1)SC1=NS(=O)(=O)CCN12	29µM*	23µM*	-3%	i	0%	i
Cc1cccnc1C(NC(=O)C1CCN(CCCc2ccccc2)CC1)c1ccc(Cl)cc1 (configuration not stated)	29µM*	?	26µM*	i	?	i
Cc1ccccc1CN1C(=O)c2ccccc2Sc2ccc(C(=O)N3CCOCC3)cc21	18µM*	?	.	.	.	.
CCOc1c(C)cc(-c2ncccc2O)cc1C	-7%	?	-1%	?	-20%	13µM*!
CCc1nc2c(OCCOc3ccc(F)cc3)cccn2c1N(C)C(=O)c1cccs1	10µM*	18µM*	2%	i	-1%	i
